High-throughput results: PubChem BioAssay, several laboratories
ALR H2O2 inh: inhibitors of human sulfhydryl oxidase ALR; purified ALR, DTT oxidation, H2O2 HRP-luminol luminescence; inhibition, % (concentration not given with the values); 3.8% of 290,000 active; AID 485317;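 active = mean replicate inhibition above about 79%, with every replicate also reaching it, limit read from the data; inconclusive = only one of the two criteria met; inactive = mean below limit and not every replicate reaching it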
rCAG binder: binds r(CAG) RNA repeats; r(CAG) RNA repeat, TO-PRO-1 dye displacement fluorescence; inhibition, % at 3 µM; 1.3% of 370,000 active; AID 651821;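 active = inhibition above the plate cutoff, the mean of all test compounds on that plate plus 3 SD, cut at about 35% in these data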;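 note: higher means more dye released from RNA so lower well fluorescence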
ABHD5-PLIN5 inh: inhibitors of human ABHD5-perilipin-5 interaction; Q00G26+Q8WTS1; 0.78% of 360,000 active; inhibition, % at 4 µM; Split G. princeps luciferase complementation, luminescence, 4 h;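 active = inhibition above the mean inhibition across every tested compound plus 3 SD, cut at about 22% in these data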
Target sequence (Q00G26 whole entry, looked up): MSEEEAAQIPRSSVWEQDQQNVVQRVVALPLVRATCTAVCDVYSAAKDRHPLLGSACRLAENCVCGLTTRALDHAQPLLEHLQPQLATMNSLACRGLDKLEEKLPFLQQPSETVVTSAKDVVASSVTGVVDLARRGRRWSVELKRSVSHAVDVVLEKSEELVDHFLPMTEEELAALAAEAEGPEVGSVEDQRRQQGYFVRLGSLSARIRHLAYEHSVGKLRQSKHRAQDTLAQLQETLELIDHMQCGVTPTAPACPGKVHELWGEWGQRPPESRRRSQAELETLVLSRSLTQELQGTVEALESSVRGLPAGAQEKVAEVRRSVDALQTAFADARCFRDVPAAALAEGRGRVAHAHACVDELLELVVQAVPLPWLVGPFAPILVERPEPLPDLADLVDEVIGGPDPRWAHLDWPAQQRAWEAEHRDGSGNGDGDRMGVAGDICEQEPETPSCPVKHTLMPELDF
Target sequence (Q8WTS1 whole entry, looked up): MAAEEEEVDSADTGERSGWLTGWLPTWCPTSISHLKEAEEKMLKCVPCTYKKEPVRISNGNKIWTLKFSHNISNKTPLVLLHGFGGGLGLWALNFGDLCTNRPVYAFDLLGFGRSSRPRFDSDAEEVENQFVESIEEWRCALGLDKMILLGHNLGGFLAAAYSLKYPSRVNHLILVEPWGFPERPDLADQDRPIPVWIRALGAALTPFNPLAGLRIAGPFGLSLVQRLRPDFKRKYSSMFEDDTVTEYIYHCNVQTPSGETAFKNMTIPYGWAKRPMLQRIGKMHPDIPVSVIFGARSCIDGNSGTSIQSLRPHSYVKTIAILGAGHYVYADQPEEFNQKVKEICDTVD
LANA-H2A inh: blocks KSHV LANA binding to histone H2A/H2B | cell-free LANA-H2A/H2B peptide, fluorescence polarization | inhibition, % (no concentration beside the values) | 0.6% of 320,000 active; in the data active = inhibition mostly above about 10%, no sharp cut-off; inactive = mostly below about 6.7%
Rtt109 HAT inh: inhibitors of Candida albicans Rtt109/Vps75 histone acetyltransferase; 0.16% of 330,000 active; inhibition, % at 34.9 µM; purified Rtt109/Vps75, ThioGlo CoA-SH fluorescence, 4 h; Q5AAJ8;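 active = inhibition of at least 50% in every replicate; inconclusive = best replicate reaches 50% inhibition but some replicates fall short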
PRMT1 FP inh: blocks human protein arginine methyltransferase 1. Q99873. recombinant PRMT1, activity-based probe fluorescence polarization. inhibition, % at 2.79 µM. 1.3% of 370,000 active;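 active = inhibition above about 21% made by adding two undisclosed values, limit read from the data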
rCAG binder conf: r(CAG) RNA repeat binding, confirmation; shares compounds with rCAG binder; TO-PRO-1 dye displacement fluorescence; inhibition, % at 3 µM; 70% of 4,300 active; AID 652065;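 active = inhibition above a per-plate cutoff, the mean inhibition of sample wells plus 3 SD, cut at about 35% in these data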;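 note: loss of TO-PRO-1 fluorescence as compound displaces dye from 1x1 AA loop RNA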
DNA CAG counter: disrupts DNA CAG TO-PRO-1 complex, flagging rCAG hits; d(CAG) DNA oligo TO-PRO-1 dye displacement, fluorescence; shares compounds with rCAG binder; 94% of 4,300 active; AID 652068; inhibition, % at 3 µM;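 active = inhibition above its plate's cutoff, the mean test-well inhibition plus 3 SD, cut at about 4.8% in these data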;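 note: hits displace the dye from DNA and so lower well fluorescence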
DNA CAG DR: disrupts DNA CAG TO-PRO-1 complex in dose response. shares compounds with rCAG binder. DNA CAG/GTC duplex TO-PRO-1 dye displacement fluorescence. IC50, µM. 20% of 250 active; in the data active = IC50 below about 10 µM
Numbers stand for hits; – = inactive; ? = inconclusive; · = no result given. A selection: hits, their analogues and other compounds. The true share with any hit is near 5.9%.

SMILES	ALR H2O2 inh	rCAG binder	ABHD5-PLIN5 inh	LANA-H2A inh	Rtt109 HAT inh	PRMT1 FP inh	rCAG binder conf	DNA CAG counter	others
O=C(O)C(=O)Nc1ncn[nH]1	·	–	–	·	·	–	·	·
CN(CC(=O)N1CCN(c2cccc(Cl)c2)CC1)S(=O)(=O)c1cnc[nH]1	–	–	–	–	–	–	·	·
Cc1ccc2nc(Cl)c(/C=N/Nc3ccc(C(=O)O)cc3)cc2c1	·	41	–	–	–	–	–	5.3
O=S(=O)(Nc1nc(-c2ccccc2)cs1)c1cccc(C(F)(F)F)c1	–	78	–	–	–	–	57	22
Cc1ccc(NS(=O)(=O)c2ccc(Cl)c(C(=O)Nc3ccccc3-c3nc4ccccc4[nH]3)c2)cc1C	–	47	–	–	–	–	42	24
O=C(CNC(c1ccccc1)c1ccccc1)Nc1ccccc1F	–	–	–	–	–	–	·	·
COc1ccc(C(O)c2nc(-c3ccc4ccccc4c3)cs2)cc1 (stereo not drawn)	·	–	–	·	·	–	·	·
CC(C)c1ccc(OCC(=O)Nc2cccc(C(=O)Nc3ccccc3C(=O)O)c2)cc1	98	82	–	–	–	–	88	63
COc1cc(NS(=O)(=O)c2ccc(N/C=C\C(=O)c3ccc(OC)c(OC)c3)cc2)nc(OC)n1	–	35	–	–	–	–	46	14
COC(=O)c1cc(-c2ccc(OC)c(OC)c2)c(=O)n2c1CCC2	·	–	·	·	·	–	·	·
Cc1cc(C)c2nc(-c3cccc(Cl)c3)c(C)c(C(=O)N3CCOCC3)c2c1	–	–	–	–	–	–	·	·
Cc1cc(-c2ccc(NS(=O)(=O)c3ccccc3)c(C)c2)ccc1NS(=O)(=O)c1ccccc1	·	–	–	·	–	–	·	·
CCOC(=O)c1ccc(-n2c(O)c(/C=N/NC(=O)C3COc4ccccc4O3)c3ccccc3c2=O)cc1 (stereo not drawn)	–	75	–	–	–	–	79	42
CCc1ccc(S(=O)(=O)/N=C2\C=C(Nc3cccc(C(=O)O)c3)C(=O)c3ccccc32)cc1	–	81	–	–	–	–	76	37
Cc1ccc2nc(NNC(=O)c3ccc4c(c3)OCCO4)sc2c1	–	–	–	–	–	–	·	·
COc1c(/C=C2\SC(=Nc3ccccc3Cl)NC2=O)cccc1[N+](=O)[O-]	–	37	–	–	–	–	71	29	DNA CAG DR=–
CCCC1CCC2(CCC(=O)N2CCO)CC1 (stereo not drawn)	·	–	·	·	·	–	·	·
CC[C@@H]1C=C(C(=O)O)[C@H](c2ccc(F)cc2)N1S(=O)(=O)c1ccc(C)cc1	·	–	–	–	–	–	·	·
COC(=O)[C@]12C[C@H](CC(=O)N3CCSCC3)C(=O)N(CCC3=CCCCC3)C1=C[C@H](C(C)C)O[C@@H]2C1CC1	·	–	·	·	·	–	·	·
CN1C(=O)C(c2cn(C)c3ccccc23)(c2cn(C)c3ccccc23)c2ccccc21	·	–	·	·	·	–	·	·
Cc1cccc(N2C(=O)N3[C@H]4c5ccccc5OC[C@@H]4[C@@H](c4ccccc4)[C@@]3(C)C2=O)c1	–	–	–	–	–	–	·	·
N#CCSc1nnc(-c2c[nH]c3ccccc23)o1	–	–	–	–	–	–	·	·
CSc1ccc(/C=C(\C(=O)O)c2ccc(S(=O)(=O)N3CCCC3)s2)cc1	–	39.1	–	–	–	–	–	10.5
CC(C)CCNc1nc2ccccc2nc1NS(=O)(=O)c1cccs1	–	56	–	–	–	–	–	5.5
COC(=O)[C@]12C[C@H](CC(=O)NCC3CCCCC3)C(=O)N(Cc3ccc(Cl)cc3Cl)C1=C[C@H](C1CCCC1)O[C@@H]2C	·	–	·	·	·	–	·	·
SMILES	ALR H2O2 inh	rCAG binder	ABHD5-PLIN5 inh	LANA-H2A inh	Rtt109 HAT inh	PRMT1 FP inh	rCAG binder conf	DNA CAG counter	others
Cc1ccc(NC(=O)OC2CC3CC2[C@H]2CCCCN2C3)cc1C (stereo partly drawn)	·	–	·	·	·	–	·	·
NS(=O)(=O)c1cccc(C(=O)NC2CCSc3ccccc32)c1 (stereo not drawn)	–	–	–	–	–	–	·	·
Fc1ccc(-c2n[nH]c(=S)n2N=Cc2cccc(OCc3ccccc3)c2)cc1	·	58	·	·	·	–	51	18
O=c1[nH]n2c(=O)c3c([nH]c2c1N=Nc1cccc(Cl)c1)CCCC3	–	75	–	–	–	–	85	48
CC(=O)NS(=O)(=O)c1ccc(NC(=O)c2cccc(S(=O)(=O)N3CCc4ccccc43)c2)cc1	97	42	–	–	–	–	40	13
O=C(O)COc1ccccc1/C=N/NC(=O)c1cc(-c2ccc(F)cc2)nc2ccccc12	–	54.8	–	–	–	–	42.9	11.8
CC(=O)CC[C@@H]1CC[C@]2(CCCN(C(=O)c3ccccc3)C2)O1	·	–	·	·	·	–	·	·
CN1C(=O)N(C)c2cccc3cccc1c23	–	–	–	–	–	–	·	·
C#CCNC(=O)C[C@H]1C(=O)N(Cc2ccc(OC)cc2)C2=CCCCC[C@@]21C(=O)OC	·	–	·	·	·	–	·	·
CCc1ccc([C@H]2C(C(=O)O)=C[C@@H](CC3CCCC3)N2S(=O)(=O)c2ccc(C)cc2)cc1	·	76	–	·	–	–	62	26
O=C(COc1ccccc1[N+](=O)[O-])Nc1cccc(C(=O)Nc2ccccc2C(=O)O)c1	·	69	–	–	–	–	80	45
Clc1cccc(Cc2c(-c3cccc(Br)c3)nc3ccc(Cl)cn23)c1	·	45	–	·	·	–	–	9.9
CC1CCc2c(sc(Nc3nc4c(F)cccc4s3)c2C(N)=O)C1 (stereo not drawn)	–	42	–	–	–	23	–	14
COCCn1c(SCC(=O)Nc2cccc(F)c2)nc2c([nH]c3ccccc32)c1=O	–	–	–	–	–	–	·	·
C=CCN(CC#Cc1ccccc1)CC=C	·	–	·	·	·	–	·	·
O=C(Nc1ccc2[nH]c(=S)sc2c1)Nc1ccccc1F	·	–	–	–	–	–	·	·
O=C1OC(c2ccccc2)=N/C1=C/c1cccc(OC(=O)c2cccs2)c1	–	–	–	–	–	–	·	·
Cc1ccc(Nc2nc(Cl)c(C=O)s2)cc1Cl	·	43	–	–	–	–	–	12
Cc1cccc(C(=O)Nc2sc3c(c2C(=O)O)CCCC3)c1	–	41	–	–	–	–	–	9.3
